# From the supplement of paper PMC10849652
# Targets with a hit are over-represented here; the source holds about 8,800 in all. About 0.5% of all pairs of compound and target were hits. Unmarked numbers belong to inactive results.
# Tests used:
# Test in all cases: log2 fold change, soluble protein after heating vs DMSO (PISA); higher = thermal stabilisation; K562 lysate, 10 uM; active = over 0.2 and 3.5 SD of the protein, either way, in both replicates (recomputed)
# ibrutinib = compound: C=CC(=O)N1CCC[C@@H](n2nc(-c3ccc(Oc4ccccc4)cc3)c3c(N)ncnc32)C1 [ibrutinib]
# Method in brief: (§1)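 Values give the log-two fold change in thermal stability against solvent controls, from duplicates. Crude K562 extract at 1 mg/mL protein, made by dounce homogenisation in PBS pH 7.4 with 1 mM MgCl2, was treated with 10 μM compound for 30 min. After 3 min heating across 48°C-58°C, aliquots were pooled, adjusted to 0.5% NP-40 at 4°C and centrifuged at 21,000xg for 90 min. The supernatant was measured by TMTpro 16plex LC-MS/MS with channel sums equalised.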
# [1] = compound: CC(=O)c1cnc2ccc(-c3cc(Cl)c(O)c(Cl)c3)nc2c1N[C@H]1CC[C@H](CN(C)C)CC1
# Method in brief: as §1
# ralimetinib = compound: CC(C)(C)Cn1c(N)nc2ccc(-c3[nH]c(C(C)(C)C)nc3-c3ccc(F)cc3)nc21 [ralimetinib]
# Method in brief: as §1
# [2] = compound: CC(C)(O)CC(=O)NCCn1ccc2ncnc(Nc3ccc(Oc4cccc(C(F)(F)F)c4)c(Cl)c3)c21
# Method in brief: as §1
# [3] = compound: CC(C)C1=C2N=C(C=C(N2N=C1)NCC3=CC=CC=C3)NCCCCCCN
# Method in brief: as §1
# [4] = compound: CC1=C(C(CC(=O)N1)C2=CC=C(C=C2)C(F)(F)F)C(=O)NC3=C(C=C4C(=C3)C=NN4)F
# Method in brief: as §1
# [5] = compound: CC1=C(C2=C(C=C1)C(=O)C3=CC=CC=C3N2CCCN)C
# Method in brief: as §1
# [6] = compound: CC1=C(C=C(C=C1)NC(=O)C2=CC(=CC=C2)C(C)(C)C#N)NC3=CC4=C(C=C3)N=CN(C4=O)C
# Method in brief: as §1
# [7] = compound: CC1=C(C=C(C=C1)NC(=O)C2=CC(=CC=C2)N(C)C)NC(=O)C3=CC=C(C=C3)O
# Method in brief: as §1
# [8] = compound: CC1=CC=C(C=C1)SC2=C3C=C(SC3=CN=C2)C(=O)N
# Method in brief: as §1
# vemurafenib = compound: CCCS(=O)(=O)Nc1ccc(F)c(C(=O)c2c[nH]c3ncc(-c4ccc(Cl)cc4)cc23)c1F [vemurafenib]
# Method in brief: as §1
# [9] = compound: CCCS(=O)(=O)Nc1ccc(F)c(C(=O)c2c[nH]c3ncc(Cl)cc23)c1F
# Method in brief: as §1
# barasertib = compound: CCN(CCCOc1ccc2c(Nc3cc(CC(=O)Nc4cccc(F)c4)[nH]n3)ncnc2c1)CCOP(=O)(O)O [barasertib]
# Method in brief: as §1
# [10] = compound: CC[C@@H]1C(=O)N(C)c2cnc(Nc3ccc(C(=O)NC4CCN(C)CC4)cc3OC)nc2N1C1CCCC1
# Method in brief: as §1
# volasertib = compound: CC[C@@H]1C(=O)N(C)c2cnc(Nc3ccc(C(=O)N[C@H]4CC[C@H](N5CCN(CC6CC6)CC5)CC4)cc3OC)nc2N1C(C)C [volasertib]
# Method in brief: as §1
# [11] = compound: CCn1c(C(=O)N(C2CC2)C2CC2)cc2c3c(ncn3C)c(Nc3cc(C)n(C)n3)nc21
# Method in brief: as §1
# [12] = compound: CCn1cc(-c2ccnc3[nH]c(-c4cccc(CN(C)C)c4)cc23)c(-c2ccc(NC(=O)N(C)C)cc2)n1
# Method in brief: as §1
# [13] = compound: CN1CCC(CNc2ccc3ncc(-c4cccc(OC(F)(F)F)c4)n3n2)CC1
# Method in brief: as §1
# saracatinib = compound: CN1CCN(CCOc2cc(OC3CCOCC3)c3c(Nc4c(Cl)ccc5c4OCO5)ncnc3c2)CC1 [saracatinib]
# Method in brief: as §1
# sotrastaurin = compound: CN1CCN(c2nc(C3=C(c4c[nH]c5ccccc45)C(=O)NC3=O)c3ccccc3n2)CC1 [sotrastaurin]
# Method in brief: as §1
# Sequence of UniProt Q9Y4P3 (Q9Y4P3 whole entry, looked up): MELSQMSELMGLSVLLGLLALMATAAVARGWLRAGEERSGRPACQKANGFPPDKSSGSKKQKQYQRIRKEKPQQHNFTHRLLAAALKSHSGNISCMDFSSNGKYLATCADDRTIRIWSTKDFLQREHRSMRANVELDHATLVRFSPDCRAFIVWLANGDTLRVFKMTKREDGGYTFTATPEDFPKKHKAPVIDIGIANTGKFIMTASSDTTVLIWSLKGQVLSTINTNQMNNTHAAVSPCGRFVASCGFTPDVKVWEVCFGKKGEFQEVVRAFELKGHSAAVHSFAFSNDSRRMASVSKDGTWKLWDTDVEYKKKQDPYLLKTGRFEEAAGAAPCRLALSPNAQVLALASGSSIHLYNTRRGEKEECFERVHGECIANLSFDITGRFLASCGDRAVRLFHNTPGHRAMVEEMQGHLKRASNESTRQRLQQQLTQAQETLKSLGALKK
# Sequence of UniProt Q9UJT0 (Q9UJT0 whole entry, looked up): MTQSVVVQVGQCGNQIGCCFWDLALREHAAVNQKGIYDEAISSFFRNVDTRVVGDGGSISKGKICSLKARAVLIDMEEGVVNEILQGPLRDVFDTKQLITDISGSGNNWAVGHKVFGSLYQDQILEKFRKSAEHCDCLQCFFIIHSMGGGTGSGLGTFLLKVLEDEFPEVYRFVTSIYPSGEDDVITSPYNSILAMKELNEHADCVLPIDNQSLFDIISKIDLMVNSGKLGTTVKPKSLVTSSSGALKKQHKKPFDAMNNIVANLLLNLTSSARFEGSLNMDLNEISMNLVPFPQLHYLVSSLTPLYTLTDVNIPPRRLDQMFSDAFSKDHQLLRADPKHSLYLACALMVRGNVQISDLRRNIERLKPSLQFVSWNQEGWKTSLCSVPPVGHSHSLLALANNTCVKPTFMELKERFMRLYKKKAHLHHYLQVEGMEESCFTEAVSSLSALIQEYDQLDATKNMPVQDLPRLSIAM
# Sequence of UniProt Q9Y4R8 (Q9Y4R8 whole entry, looked up): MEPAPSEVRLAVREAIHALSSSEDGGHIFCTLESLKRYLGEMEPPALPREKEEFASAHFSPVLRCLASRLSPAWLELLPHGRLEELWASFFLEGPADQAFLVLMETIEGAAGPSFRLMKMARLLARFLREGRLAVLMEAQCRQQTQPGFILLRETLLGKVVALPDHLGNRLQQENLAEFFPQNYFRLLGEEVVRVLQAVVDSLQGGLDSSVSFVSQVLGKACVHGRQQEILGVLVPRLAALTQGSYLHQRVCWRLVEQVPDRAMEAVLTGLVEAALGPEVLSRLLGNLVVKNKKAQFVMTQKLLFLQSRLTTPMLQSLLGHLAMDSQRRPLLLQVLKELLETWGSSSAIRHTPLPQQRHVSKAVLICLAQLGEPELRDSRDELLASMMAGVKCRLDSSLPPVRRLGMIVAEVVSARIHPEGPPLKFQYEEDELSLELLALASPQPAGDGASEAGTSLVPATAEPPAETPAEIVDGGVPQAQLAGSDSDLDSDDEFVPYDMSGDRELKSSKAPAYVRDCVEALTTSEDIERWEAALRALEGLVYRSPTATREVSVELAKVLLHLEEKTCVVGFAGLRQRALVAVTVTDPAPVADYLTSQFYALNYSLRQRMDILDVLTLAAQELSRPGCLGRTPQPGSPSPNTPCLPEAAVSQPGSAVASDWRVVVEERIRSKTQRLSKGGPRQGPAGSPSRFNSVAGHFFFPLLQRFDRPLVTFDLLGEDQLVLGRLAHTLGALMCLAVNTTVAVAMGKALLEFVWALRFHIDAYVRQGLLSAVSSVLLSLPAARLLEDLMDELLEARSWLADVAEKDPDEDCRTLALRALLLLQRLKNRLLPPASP
# Sequence of UniProt Q9NX07 (Q9NX07 whole entry, looked up): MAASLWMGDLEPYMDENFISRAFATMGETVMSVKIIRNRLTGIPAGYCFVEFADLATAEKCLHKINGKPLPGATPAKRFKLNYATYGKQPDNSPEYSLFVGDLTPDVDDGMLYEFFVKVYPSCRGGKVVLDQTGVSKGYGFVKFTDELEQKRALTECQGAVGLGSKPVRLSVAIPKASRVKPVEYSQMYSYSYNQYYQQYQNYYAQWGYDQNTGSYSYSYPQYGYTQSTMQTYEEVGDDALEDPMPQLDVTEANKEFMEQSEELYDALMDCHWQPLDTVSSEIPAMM
# Sequence of UniProt Q969Z0 (Q969Z0 whole entry, looked up): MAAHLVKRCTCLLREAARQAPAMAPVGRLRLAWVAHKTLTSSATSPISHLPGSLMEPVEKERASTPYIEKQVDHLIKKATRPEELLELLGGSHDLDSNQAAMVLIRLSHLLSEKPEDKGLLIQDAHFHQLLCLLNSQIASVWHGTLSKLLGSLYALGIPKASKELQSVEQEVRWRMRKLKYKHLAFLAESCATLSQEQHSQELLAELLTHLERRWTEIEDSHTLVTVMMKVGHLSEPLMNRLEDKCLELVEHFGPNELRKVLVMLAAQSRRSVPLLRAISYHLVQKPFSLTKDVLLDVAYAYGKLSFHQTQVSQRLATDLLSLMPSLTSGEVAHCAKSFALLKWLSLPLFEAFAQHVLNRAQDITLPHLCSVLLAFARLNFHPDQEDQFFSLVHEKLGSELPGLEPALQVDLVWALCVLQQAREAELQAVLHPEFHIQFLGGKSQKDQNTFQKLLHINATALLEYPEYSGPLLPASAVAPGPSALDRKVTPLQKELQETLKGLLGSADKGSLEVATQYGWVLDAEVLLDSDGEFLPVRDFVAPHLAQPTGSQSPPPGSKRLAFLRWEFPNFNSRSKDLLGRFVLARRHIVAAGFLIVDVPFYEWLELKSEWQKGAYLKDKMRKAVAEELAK
# Sequence of UniProt P06753 (P06753 whole entry, looked up): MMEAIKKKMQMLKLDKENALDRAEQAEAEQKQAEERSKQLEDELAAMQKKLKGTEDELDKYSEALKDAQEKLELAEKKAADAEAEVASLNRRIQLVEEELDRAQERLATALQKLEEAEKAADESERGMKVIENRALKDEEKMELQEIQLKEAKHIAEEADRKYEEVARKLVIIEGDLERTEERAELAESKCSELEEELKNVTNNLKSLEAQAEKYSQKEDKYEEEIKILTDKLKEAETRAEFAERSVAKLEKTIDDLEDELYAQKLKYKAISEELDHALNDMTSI
# Sequence of UniProt Q92547 (Q92547 whole entry, looked up): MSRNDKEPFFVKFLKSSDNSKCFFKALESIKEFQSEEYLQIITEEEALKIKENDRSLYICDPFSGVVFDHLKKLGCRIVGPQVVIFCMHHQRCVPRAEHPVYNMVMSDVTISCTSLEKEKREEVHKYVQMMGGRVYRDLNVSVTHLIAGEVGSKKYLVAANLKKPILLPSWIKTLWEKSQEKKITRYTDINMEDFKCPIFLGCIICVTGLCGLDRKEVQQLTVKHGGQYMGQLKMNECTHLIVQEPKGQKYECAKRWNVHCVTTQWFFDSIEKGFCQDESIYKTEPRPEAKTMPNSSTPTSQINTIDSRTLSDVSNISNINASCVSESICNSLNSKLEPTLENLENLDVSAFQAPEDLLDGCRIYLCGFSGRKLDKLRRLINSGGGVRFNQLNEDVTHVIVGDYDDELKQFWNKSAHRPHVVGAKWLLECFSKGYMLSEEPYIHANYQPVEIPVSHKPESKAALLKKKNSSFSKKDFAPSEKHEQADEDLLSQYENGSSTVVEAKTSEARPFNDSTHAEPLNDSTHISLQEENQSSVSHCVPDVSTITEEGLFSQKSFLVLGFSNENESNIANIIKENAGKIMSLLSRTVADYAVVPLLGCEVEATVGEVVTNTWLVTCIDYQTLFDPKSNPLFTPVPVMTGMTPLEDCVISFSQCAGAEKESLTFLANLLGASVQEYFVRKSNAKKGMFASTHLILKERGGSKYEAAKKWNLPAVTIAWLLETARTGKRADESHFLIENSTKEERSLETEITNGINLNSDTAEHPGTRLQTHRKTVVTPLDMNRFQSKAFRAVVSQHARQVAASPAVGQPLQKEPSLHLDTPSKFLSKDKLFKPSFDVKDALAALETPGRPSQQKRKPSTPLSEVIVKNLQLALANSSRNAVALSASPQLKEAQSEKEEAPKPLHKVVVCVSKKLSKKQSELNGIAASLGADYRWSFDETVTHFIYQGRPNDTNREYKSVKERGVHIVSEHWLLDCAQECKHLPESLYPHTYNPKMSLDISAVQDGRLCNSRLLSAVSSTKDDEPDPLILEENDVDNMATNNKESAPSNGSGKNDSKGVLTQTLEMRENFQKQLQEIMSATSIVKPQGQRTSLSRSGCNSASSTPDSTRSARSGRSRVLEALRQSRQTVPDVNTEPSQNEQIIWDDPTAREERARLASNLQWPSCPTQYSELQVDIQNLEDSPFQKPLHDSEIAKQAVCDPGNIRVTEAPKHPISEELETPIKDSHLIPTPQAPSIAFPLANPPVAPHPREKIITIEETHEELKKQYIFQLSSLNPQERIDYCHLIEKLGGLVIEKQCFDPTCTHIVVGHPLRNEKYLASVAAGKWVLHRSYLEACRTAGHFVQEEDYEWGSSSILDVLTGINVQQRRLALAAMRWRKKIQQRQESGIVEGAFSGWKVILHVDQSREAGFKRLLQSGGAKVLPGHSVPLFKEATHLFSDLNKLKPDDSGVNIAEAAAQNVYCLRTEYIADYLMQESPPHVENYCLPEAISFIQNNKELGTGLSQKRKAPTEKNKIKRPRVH
# Sequence of UniProt Q6NXR4 (Q6NXR4 whole entry, looked up): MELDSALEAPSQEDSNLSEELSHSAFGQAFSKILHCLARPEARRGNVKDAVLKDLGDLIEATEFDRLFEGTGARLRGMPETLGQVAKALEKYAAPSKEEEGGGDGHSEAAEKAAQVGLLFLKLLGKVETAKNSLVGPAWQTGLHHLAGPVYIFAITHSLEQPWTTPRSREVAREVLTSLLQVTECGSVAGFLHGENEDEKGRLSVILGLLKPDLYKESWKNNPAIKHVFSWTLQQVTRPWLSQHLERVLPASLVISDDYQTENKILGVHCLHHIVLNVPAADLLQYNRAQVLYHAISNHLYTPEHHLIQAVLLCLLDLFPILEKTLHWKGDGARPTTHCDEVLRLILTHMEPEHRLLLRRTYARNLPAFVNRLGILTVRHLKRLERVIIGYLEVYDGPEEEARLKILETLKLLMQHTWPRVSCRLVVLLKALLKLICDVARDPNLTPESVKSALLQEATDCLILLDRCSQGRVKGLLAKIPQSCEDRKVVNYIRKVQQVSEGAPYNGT
Target,log2 fold change (ibrutinib),log2 fold change [1],log2 fold change (ralimetinib),log2 fold change [2],log2 fold change [3],log2 fold change [4],log2 fold change [5],log2 fold change [6],log2 fold change [7],log2 fold change [8],log2 fold change (vemurafenib),log2 fold change [9],log2 fold change (barasertib),log2 fold change [10],log2 fold change (volasertib),log2 fold change [11],log2 fold change [12],log2 fold change [13],log2 fold change (saracatinib),log2 fold change (sotrastaurin)
TTI2 (UniProt Q6NXR4),0.012,0.016,0.019,-0.062,-0.004,-0.009,0.018,-0.009,-0.015,-0.017,-0.009,0,0.005,-0.022,-0.048,-0.004,0,0.035,0.037,0.031
TELO2 (UniProt Q9Y4R8),-0.023,0,0.019,-0.052,0.002,0.029,-0.015,0.006,0.014,0.017,0.063,0,0.088,-0.073,-0.071,0.048,-0.017,-0.043,0,0.037
TRNAU1AP (UniProt Q9NX07),-0.013,-0.212,0.07,-0.045,0.039,-0.008,0.02,-0.035,0.034,0.021,-0.335 (active),0.007,0.059,0.062,-0.041,0.04,-0.264,0.031,0.027,-0.027
TRAPPC12 (UniProt Q8WVT3),0.001,-0.011,0.064,0.02,-0.014,-0.022,-0.003,0.008,-0.001,0.009,0.039,-0.001,-0.007,0.047,-0.083,-0.03,-0.027,-0.009,0.028,-0.003
TOPBP1 (UniProt Q92547),0.012,0.003,0.011,0.011,0.006,-0.02,-0.01,-0.035,0.041,0.055,0.024,-0.08,0.018,0.012,-0.079,-0.029,0.305 (active),-0.071,-0.003,0.02
UFSP2 (UniProt Q9NUQ7),0.004,-0.005,0.023,-0.004,-0.023,0.01,0.005,-0.036,-0.003,-0.006,0.074,-0.018,-0.019,0.072,-0.071,0.016,-0.011,0.002,0.036,0.018
TUBA3C (UniProt P0DPH7),-0.009,-0.007,0.041,-0.045,-0.047,0.002,0.029,-0.021,0.038,0.001,0.037,0.021,-0.011,-0.041,-0.026,0.012,-0.062,-0.013,0.013,0.048
TBL3 (UniProt Q12788),-0.006,-0.016,0.027,0.001,0.026,0.013,-0.017,0.027,0.046,0.008,0.02,0.003,0.042,-0.018,-0.006,0.004,-0.005,-0.012,0.026,0.009
TPM3 isoform 2 (UniProt P06753),0.03,-0.007,-0.02,0.05,-0.034,-0.005,-0.019,-0.073,0.002,-0.006,-0.052,-0.024,-0.016,-0.07,0.007,0.026,0.196,-0.179,-0.009,0.025
TUBE1 (UniProt Q9UJT0),0.065,-0.017,0.05,-0.034,0.024,-0.001,0.027,-0.02,0.001,-0.03,0.036,0.012,0.03,0.112,-0.005,0.028,0.257,-0.082,0.089,0.043
TBL2 (UniProt Q9Y4P3),0.014,0.059,0.005,-0.001,0,0.045,0.031,-0.008,0.03,0.05,-0.016,-0.013,-0.015,-0.029,-0.034,-0.045,-0.029,0.022,0.027,0.001
TBRG4 (UniProt Q969Z0),0.014,0.025,0.002,-0.023,-0.011,0.001,0.062,-0.041,0.044,-0.023,-0.016,0.008,0.051,-0.075,-0.079,0.048,0.052,-0.128,0.026,0.013
TOX4 (UniProt O94842),-0.009,0.054,0.009,-0.034,-0.008,0.024,-0.002,0.033,0.023,0.006,-0.019,0.005,0.017,0.06,-0.027,-0.018,-0.235,0.147,0.041,0.005
TTC4 (UniProt O95801),0.002,0.015,0.005,0.011,0.03,-0.029,-0.033,0.026,0.029,0,0.004,0.05,-0.004,0.008,-0.024,0.007,-0.089,-0.027,0.033,0.005
TIAL1 isoform 2 (UniProt Q01085),0.018,-0.004,-0.063,-0.001,-0.001,0.049,0.015,-0.167,-0.06,-0.012,-0.009,0.014,-0.023,0.072,0.005,0.002,-0.076,0.056,-0.02,-0.017
TPM4 isoform 2 (UniProt P67936),-0.062,0.016,-0.005,0.032,-0.034,-0.027,-0.025,-0.06,-0.004,0,0.031,-0.016,0.021,0.052,0.005,0.048,0.525 (active),-0.231,-0.001,-0.03
